# Results reported in PMC7862700, “An all-to-all approach to the identification of sequence-specific readers for epigenetic DNA modifications on cytosine”.
# Tests used:
# Assay in all cases: DAPPL (digital affinity profiling via proximity ligation, sequencing); 10 mM Tris-HCl pH 7.5, 50 mM NaCl, 1 mM DTT, 4% glycerol, room temperature, 30 min; GST-TFs on glutathione beads, 16-mer random dsDNA library, 0.1% formaldehyde crosslink after washing; high values mean tight binding
# FLI1 = molecular target: T1, FLI1 (Homo sapiens, UniProt Q01543 1-452); details: protein: recombinant; tags: N-terminal GST; dsDNA, one strand shown
# T1 sequence: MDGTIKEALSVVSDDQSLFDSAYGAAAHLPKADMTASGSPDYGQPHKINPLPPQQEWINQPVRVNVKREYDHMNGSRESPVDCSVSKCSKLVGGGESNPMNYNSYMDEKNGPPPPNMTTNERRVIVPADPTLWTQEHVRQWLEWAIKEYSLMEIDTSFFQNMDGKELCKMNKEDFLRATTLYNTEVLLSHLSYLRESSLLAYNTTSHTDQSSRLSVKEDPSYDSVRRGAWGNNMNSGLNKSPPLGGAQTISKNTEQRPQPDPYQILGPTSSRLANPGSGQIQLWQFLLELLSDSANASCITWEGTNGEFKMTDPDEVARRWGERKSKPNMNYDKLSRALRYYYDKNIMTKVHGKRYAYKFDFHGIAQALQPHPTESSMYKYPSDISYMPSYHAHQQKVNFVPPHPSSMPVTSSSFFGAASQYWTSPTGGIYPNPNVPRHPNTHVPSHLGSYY
# Procedure, shortened: (§1)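 GST fusions of human transcription factors were expressed in yeast and captured with glutathione beads. Once given DNA barcodes and pooled alongside a tag-only sample, they were incubated for 30 min at room temperature with 200 nmole of a random double-stranded 16-mer DNA library in Tris/NaCl/DTT/glycerol buffer, then washed, crosslinked (0.1% formaldehyde), proximity-ligated, PCR-amplified and sequenced on an Illumina NextSeq500. The binding signal of each hexamer is its read frequency for a factor divided by its frequency for the tag-only sample.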
# ELK1 = molecular target: T2, ELK1 (Homo sapiens, UniProt P19419 1-428); details: protein: recombinant; tags: N-terminal GST; dsDNA, one strand shown
# T2 sequence: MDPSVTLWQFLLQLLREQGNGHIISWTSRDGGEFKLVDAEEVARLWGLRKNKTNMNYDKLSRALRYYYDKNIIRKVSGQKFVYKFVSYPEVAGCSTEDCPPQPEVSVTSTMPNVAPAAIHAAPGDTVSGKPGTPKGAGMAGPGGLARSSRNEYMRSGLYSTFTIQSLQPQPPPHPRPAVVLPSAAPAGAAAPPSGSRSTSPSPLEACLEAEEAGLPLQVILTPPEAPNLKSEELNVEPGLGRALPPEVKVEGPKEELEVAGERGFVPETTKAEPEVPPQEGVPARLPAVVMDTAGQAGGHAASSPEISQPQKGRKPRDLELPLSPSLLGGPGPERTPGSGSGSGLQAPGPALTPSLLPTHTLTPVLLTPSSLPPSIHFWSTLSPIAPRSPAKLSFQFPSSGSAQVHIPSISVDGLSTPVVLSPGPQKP
# Procedure, shortened: as §1
# GABPA = molecular target: T3, GABPA (Homo sapiens, UniProt Q06546 1-454); details: protein: recombinant; tags: N-terminal GST; dsDNA, one strand shown
# T3 sequence: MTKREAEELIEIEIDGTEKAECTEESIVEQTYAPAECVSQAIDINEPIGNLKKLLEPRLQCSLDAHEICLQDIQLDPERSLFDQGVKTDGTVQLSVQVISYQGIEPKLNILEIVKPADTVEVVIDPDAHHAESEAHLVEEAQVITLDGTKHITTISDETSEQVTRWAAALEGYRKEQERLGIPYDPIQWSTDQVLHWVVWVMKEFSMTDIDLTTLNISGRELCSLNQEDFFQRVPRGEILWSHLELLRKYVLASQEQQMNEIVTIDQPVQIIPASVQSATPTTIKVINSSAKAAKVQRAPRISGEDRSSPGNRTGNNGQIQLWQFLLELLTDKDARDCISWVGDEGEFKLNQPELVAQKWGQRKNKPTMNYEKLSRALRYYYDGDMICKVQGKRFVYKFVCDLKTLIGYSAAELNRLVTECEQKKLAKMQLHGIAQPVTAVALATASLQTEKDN
# Procedure, shortened: as §1
# ERG = molecular target: T4, ERG (Homo sapiens, UniProt P11308 1-479); details: protein: recombinant; tags: N-terminal GST; dsDNA, one strand shown
# T4 sequence: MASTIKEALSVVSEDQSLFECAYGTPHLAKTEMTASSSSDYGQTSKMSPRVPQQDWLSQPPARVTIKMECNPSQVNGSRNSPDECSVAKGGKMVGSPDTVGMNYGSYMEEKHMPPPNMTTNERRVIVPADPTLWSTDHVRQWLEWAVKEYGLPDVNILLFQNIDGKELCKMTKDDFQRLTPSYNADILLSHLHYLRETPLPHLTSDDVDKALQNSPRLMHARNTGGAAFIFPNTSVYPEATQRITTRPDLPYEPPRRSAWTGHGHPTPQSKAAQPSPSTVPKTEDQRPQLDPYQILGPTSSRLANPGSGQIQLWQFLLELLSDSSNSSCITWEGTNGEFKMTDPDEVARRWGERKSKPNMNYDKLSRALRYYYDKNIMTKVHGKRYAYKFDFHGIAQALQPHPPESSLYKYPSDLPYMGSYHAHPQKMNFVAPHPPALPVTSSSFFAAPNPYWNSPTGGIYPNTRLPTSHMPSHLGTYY
# Procedure, shortened: as §1
# ELF1 = ELF1 (Homo sapiens, UniProt P32519 1-619); details: protein: recombinant; tags: N-terminal GST; dsDNA, one strand shown
# Procedure, shortened: as §1
# EHF = molecular target: T5, EHF (Homo sapiens, UniProt Q9NZC4 1-300); details: protein: recombinant; tags: N-terminal GST; dsDNA, one strand shown
# T5 sequence: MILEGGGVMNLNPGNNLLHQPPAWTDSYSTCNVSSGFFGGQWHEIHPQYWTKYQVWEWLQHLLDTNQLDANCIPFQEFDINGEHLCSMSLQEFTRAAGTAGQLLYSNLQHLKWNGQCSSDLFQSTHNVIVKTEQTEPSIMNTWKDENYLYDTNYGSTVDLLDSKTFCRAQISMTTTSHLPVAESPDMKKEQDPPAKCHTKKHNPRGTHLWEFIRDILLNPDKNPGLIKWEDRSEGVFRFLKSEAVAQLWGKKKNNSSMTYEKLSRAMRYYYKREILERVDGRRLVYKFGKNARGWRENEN
# Procedure, shortened: as §1
# SPI1 = SPI1 (Homo sapiens, UniProt P17947 1-270); details: protein: recombinant; tags: N-terminal GST; dsDNA, one strand shown
# Procedure, shortened: as §1
# SPIB = SPIB (Homo sapiens, UniProt Q01892 1-262); details: protein: recombinant; tags: N-terminal GST; dsDNA, one strand shown
# Procedure, shortened: as §1
# ELK3 = molecular target: T6, ELK3 (Homo sapiens, UniProt P41970 1-407); details: protein: recombinant; tags: N-terminal GST; dsDNA, one strand shown
# T6 sequence: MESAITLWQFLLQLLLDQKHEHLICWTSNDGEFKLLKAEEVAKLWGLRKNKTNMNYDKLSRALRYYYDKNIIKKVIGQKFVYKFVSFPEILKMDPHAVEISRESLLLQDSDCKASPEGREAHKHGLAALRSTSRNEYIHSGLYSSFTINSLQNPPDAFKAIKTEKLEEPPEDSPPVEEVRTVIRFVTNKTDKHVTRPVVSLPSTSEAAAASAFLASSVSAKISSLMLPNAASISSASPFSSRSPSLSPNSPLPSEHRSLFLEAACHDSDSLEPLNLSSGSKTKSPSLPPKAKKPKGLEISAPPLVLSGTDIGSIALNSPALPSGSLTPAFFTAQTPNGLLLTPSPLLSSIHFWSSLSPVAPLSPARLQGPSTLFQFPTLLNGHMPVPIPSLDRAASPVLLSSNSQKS
# Procedure, shortened: as §1
# FEV = molecular target: T7, FEV (Homo sapiens, UniProt Q99581 1-238); details: protein: recombinant; tags: N-terminal GST; dsDNA, one strand shown
# T7 sequence: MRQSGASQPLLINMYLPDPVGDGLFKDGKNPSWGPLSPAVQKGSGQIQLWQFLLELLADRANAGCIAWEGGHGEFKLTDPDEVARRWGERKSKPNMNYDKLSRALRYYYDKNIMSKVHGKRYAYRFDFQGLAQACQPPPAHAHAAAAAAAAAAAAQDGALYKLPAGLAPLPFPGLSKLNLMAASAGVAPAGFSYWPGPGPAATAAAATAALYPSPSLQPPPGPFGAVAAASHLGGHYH
# Procedure, shortened: as §1
# ETV5 = ETV5 (Homo sapiens, UniProt P41161 1-510); details: protein: recombinant; tags: N-terminal GST; dsDNA, one strand shown
# Procedure, shortened: as §1
# HSF1 = HSF1 (Homo sapiens, UniProt Q00613 1-529); details: protein: recombinant; tags: N-terminal GST; chain copies: 3; dsDNA, one strand shown
# Procedure, shortened: as §1
# SPIC = molecular target: T8, SPIC (Homo sapiens, UniProt Q8N5J4 1-248); details: protein: recombinant; tags: N-terminal GST; dsDNA, one strand shown
# T8 sequence: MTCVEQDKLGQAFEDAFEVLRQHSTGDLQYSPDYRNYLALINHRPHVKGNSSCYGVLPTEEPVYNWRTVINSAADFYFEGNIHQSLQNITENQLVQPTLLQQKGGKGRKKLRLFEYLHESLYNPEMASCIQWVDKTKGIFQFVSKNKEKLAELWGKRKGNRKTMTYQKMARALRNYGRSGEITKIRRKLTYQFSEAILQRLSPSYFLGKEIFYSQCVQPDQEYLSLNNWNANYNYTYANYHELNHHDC
# Procedure, shortened: as §1
# ELF4 = ELF4 (Homo sapiens, UniProt Q99607 1-663); details: protein: recombinant; tags: N-terminal GST; dsDNA, one strand shown
# Procedure, shortened: as §1
# ELK4 = molecular target: T9, ELK4 (Homo sapiens, UniProt P28324-2 1-405); details: protein: recombinant; tags: N-terminal GST; dsDNA, one strand shown
# T9 sequence: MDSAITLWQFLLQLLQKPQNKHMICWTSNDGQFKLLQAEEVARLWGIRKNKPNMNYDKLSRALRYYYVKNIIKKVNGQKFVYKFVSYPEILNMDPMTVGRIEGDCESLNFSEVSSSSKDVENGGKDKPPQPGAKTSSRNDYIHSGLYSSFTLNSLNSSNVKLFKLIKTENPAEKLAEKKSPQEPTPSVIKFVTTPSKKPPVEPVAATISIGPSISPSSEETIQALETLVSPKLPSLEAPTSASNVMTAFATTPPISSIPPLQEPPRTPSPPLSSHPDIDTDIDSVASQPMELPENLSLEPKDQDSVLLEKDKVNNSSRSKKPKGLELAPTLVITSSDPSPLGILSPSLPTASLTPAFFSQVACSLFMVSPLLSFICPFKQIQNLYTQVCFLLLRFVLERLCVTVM
# Procedure, shortened: as §1
# ETV2 = molecular target: T10, ETV2 (Homo sapiens, UniProt O00321 1-342); details: protein: recombinant; tags: N-terminal GST; dsDNA, one strand shown
# T10 sequence: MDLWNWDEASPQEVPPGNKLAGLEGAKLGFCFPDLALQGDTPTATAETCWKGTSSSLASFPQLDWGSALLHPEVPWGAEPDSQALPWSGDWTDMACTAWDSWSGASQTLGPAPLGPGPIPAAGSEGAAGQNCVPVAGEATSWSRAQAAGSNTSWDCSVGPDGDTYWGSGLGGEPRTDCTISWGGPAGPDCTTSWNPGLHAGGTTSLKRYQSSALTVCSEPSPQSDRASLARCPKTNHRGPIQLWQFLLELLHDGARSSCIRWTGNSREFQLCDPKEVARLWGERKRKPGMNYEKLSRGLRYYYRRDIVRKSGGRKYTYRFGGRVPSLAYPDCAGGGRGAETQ
# Procedure, shortened: as §1
# ELF3 = molecular target: T11, ELF3 (Homo sapiens, UniProt P78545 1-371); details: protein: recombinant; tags: N-terminal GST; dsDNA, one strand shown
# T11 sequence: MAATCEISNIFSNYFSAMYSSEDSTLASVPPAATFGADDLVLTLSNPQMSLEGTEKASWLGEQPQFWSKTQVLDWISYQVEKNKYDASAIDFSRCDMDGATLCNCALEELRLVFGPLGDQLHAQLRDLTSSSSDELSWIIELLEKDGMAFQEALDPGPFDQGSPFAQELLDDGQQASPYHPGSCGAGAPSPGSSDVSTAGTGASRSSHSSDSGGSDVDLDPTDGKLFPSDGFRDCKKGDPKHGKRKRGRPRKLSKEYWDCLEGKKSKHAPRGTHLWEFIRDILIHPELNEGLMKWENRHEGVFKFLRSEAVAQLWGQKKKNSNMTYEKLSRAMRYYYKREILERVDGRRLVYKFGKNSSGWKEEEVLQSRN
# Procedure, shortened: as §1
# CRX = CRX (Homo sapiens, UniProt O43186 1-299); details: protein: recombinant; tags: N-terminal GST; dsDNA, one strand shown
# Procedure, shortened: as §1
# ETV1 = ETV1 (Homo sapiens, UniProt P50549 1-477); details: protein: recombinant; tags: N-terminal GST; dsDNA, one strand shown
# Procedure, shortened: as §1
# Chain of ELF4 (Q99607 whole entry): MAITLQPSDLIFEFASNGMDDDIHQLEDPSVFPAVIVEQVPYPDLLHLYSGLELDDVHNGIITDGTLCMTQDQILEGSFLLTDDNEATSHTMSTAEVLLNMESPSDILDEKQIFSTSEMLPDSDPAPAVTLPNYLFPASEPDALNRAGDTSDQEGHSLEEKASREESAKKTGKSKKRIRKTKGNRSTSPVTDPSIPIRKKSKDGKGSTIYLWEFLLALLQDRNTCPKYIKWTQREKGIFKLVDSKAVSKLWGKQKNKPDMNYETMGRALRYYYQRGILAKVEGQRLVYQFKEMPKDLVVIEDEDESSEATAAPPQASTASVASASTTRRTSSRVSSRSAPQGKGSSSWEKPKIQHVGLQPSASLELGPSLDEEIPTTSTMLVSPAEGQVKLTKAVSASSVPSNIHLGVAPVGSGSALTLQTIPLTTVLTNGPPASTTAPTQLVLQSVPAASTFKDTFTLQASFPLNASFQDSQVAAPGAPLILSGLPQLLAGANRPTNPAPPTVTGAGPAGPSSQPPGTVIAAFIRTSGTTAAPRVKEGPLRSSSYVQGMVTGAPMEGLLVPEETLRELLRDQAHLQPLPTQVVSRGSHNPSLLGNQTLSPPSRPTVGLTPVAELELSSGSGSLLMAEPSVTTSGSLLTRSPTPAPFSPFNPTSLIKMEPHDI
# Chain of HSF1 (Q00613 whole entry): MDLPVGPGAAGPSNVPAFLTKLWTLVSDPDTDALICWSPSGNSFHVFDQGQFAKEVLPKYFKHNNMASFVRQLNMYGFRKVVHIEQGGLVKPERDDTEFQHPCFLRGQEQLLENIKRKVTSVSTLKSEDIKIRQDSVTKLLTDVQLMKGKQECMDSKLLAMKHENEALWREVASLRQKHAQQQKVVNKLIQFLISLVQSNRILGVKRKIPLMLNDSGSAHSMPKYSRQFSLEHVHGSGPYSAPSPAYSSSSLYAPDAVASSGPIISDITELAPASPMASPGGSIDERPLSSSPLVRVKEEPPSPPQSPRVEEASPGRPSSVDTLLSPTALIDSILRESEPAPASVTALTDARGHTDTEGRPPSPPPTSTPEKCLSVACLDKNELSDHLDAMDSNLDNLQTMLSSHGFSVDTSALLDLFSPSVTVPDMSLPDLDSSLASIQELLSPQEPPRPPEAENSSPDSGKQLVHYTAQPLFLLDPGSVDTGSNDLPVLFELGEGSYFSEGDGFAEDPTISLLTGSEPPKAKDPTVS
# Chain of ETV5 (P41161 whole entry): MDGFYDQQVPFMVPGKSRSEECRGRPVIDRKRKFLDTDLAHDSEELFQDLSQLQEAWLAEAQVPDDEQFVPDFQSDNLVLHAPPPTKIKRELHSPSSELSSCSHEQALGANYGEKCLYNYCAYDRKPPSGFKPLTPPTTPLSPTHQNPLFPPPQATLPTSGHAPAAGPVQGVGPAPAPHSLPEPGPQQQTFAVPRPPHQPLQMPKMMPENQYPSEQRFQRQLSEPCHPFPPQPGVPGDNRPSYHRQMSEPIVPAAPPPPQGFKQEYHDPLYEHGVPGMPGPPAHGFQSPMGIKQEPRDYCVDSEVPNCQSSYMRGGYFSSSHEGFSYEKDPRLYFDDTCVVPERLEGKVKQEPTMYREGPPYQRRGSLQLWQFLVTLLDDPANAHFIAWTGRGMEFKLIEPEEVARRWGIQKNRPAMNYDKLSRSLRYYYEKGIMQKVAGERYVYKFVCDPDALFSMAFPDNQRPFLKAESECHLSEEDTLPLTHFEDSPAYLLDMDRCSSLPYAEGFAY
# Chain of ETV1 (P50549 whole entry): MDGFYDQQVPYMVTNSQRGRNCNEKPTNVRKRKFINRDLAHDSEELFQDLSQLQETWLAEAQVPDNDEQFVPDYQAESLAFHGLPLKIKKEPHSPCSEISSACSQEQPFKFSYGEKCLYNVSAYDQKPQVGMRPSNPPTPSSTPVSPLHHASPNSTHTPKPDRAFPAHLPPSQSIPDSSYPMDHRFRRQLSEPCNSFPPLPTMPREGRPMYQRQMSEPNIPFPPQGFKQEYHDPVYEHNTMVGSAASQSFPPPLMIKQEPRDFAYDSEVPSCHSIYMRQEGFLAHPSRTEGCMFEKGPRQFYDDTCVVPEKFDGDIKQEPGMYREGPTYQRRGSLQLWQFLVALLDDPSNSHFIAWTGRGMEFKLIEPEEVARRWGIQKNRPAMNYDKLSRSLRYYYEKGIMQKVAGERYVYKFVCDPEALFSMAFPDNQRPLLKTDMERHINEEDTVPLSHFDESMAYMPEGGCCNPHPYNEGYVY
# Chain of CRX (O43186 whole entry): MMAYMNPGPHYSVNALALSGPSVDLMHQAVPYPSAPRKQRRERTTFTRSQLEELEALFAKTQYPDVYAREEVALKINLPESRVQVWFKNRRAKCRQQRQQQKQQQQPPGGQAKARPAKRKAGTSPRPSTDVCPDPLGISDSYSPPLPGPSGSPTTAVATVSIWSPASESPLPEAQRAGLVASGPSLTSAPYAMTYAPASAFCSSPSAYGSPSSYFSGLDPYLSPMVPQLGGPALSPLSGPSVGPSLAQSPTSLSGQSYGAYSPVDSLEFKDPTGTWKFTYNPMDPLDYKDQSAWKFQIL
# Chain of ELF1 (P32519 whole entry): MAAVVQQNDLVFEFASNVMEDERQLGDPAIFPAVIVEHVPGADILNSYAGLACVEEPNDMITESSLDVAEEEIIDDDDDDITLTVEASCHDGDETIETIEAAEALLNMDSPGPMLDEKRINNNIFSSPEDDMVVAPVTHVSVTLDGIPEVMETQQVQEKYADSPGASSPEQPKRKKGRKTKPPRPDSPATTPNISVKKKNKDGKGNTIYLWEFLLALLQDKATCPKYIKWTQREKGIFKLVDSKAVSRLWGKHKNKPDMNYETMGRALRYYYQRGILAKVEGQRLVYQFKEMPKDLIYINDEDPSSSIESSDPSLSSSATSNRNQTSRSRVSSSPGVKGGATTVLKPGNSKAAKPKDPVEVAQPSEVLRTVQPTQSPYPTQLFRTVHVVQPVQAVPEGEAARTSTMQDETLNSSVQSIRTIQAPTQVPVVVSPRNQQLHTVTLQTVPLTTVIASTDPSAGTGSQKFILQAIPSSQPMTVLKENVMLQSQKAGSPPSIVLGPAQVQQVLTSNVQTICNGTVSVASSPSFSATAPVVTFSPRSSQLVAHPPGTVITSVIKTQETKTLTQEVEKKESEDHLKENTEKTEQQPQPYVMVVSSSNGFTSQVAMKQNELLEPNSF
# Chain of SPIB (Q01892 whole entry): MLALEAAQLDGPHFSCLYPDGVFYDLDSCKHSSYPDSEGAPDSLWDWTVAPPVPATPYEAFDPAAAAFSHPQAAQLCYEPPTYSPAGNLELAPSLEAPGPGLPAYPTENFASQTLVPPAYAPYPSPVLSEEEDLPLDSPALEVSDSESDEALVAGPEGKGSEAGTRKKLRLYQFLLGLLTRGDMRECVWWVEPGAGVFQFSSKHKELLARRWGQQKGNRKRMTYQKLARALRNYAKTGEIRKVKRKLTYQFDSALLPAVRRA
sequence,measurement,setting,value
CTGCAT,binding signal,FLI1,"1.42 fold enrichment (6-mer frequency, TF over GST control)"
same,binding signal,ELK1,"1.51 fold enrichment (6-mer frequency, TF over GST control)"
same,binding signal,GABPA,"1.41 fold enrichment (6-mer frequency, TF over GST control)"
same,binding signal,ERG,"1.41 fold enrichment (6-mer frequency, TF over GST control)"
same,binding signal,ELF1,"1.47 fold enrichment (6-mer frequency, TF over GST control)"
same,binding signal,EHF,"1.47 fold enrichment (6-mer frequency, TF over GST control)"
same,binding signal,SPI1,"1.42 fold enrichment (6-mer frequency, TF over GST control)"
same,binding signal,SPIB,"1.65 fold enrichment (6-mer frequency, TF over GST control)"
same,binding signal,ELK3,"1.39 fold enrichment (6-mer frequency, TF over GST control)"
same,binding signal,FEV,"1.54 fold enrichment (6-mer frequency, TF over GST control)"
same,binding signal,ETV5,"1.46 fold enrichment (6-mer frequency, TF over GST control)"
same,binding signal,HSF1,"1.12 fold enrichment (6-mer frequency, TF over GST control)"
same,binding signal,SPIC,"1.32 fold enrichment (6-mer frequency, TF over GST control)"
same,binding signal,ELF4,"1.43 fold enrichment (6-mer frequency, TF over GST control)"
same,binding signal,ELK4,"1.39 fold enrichment (6-mer frequency, TF over GST control)"
same,binding signal,ETV2,"1.28 fold enrichment (6-mer frequency, TF over GST control)"
same,binding signal,ELF3,"1.4 fold enrichment (6-mer frequency, TF over GST control)"
same,binding signal,CRX,"1.12 fold enrichment (6-mer frequency, TF over GST control)"
same,binding signal,ETV1,"1.29 fold enrichment (6-mer frequency, TF over GST control)"
